Laboratory results reported in ChEMBL document CHEMBL1961873, “Compounds: GSK PKIS; Assays: Nanosyn kinase panel” (2012).
Where “and” joins values, the source holds several entries; their conditions need not be identical. Equal values may be shown once.

Legend:
[1] = biological target: Platelet-derived growth factor receptor beta (Homo sapiens) (UniProt P09619); conditions: at 1 µM;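 further: each value is a mean percent inhibition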
[2] = biological target: Tyrosine-protein kinase FRK (Homo sapiens) (UniProt P42685); conditions: at 0.1 µM
[3] = biological target: Tyrosine-protein kinase FRK (Homo sapiens) (UniProt P42685); conditions: at 1 µM
[4] = biological target: Protein-tyrosine kinase 2-beta (Homo sapiens) (UniProt Q14289); conditions: at 0.1 µM
[5] = biological target: Protein-tyrosine kinase 2-beta (Homo sapiens) (UniProt Q14289); conditions: at 1 µM
[6] = biological target: Proto-oncogene tyrosine-protein kinase receptor Ret (Homo sapiens) (UniProt P07949); conditions: at 0.1 µM
[7] = biological target: Proto-oncogene tyrosine-protein kinase receptor Ret (Homo sapiens) (UniProt P07949); conditions: at 1 µM
[8] = tested on: Proto-oncogene tyrosine-protein kinase receptor Ret (Homo sapiens), P07949 [V804L]; conditions: at 0.1 µM
[9] = tested on: Proto-oncogene tyrosine-protein kinase receptor Ret (Homo sapiens), P07949 [V804L]; conditions: at 1 µM
[10] = tested on: Proto-oncogene tyrosine-protein kinase receptor Ret (Homo sapiens), P07949 [Y791F]; conditions: at 0.1 µM
Chain of Proto-oncogene tyrosine-protein kinase receptor Ret (Homo sapiens), P07949 [Y791F] (P07949 whole entry Y791F): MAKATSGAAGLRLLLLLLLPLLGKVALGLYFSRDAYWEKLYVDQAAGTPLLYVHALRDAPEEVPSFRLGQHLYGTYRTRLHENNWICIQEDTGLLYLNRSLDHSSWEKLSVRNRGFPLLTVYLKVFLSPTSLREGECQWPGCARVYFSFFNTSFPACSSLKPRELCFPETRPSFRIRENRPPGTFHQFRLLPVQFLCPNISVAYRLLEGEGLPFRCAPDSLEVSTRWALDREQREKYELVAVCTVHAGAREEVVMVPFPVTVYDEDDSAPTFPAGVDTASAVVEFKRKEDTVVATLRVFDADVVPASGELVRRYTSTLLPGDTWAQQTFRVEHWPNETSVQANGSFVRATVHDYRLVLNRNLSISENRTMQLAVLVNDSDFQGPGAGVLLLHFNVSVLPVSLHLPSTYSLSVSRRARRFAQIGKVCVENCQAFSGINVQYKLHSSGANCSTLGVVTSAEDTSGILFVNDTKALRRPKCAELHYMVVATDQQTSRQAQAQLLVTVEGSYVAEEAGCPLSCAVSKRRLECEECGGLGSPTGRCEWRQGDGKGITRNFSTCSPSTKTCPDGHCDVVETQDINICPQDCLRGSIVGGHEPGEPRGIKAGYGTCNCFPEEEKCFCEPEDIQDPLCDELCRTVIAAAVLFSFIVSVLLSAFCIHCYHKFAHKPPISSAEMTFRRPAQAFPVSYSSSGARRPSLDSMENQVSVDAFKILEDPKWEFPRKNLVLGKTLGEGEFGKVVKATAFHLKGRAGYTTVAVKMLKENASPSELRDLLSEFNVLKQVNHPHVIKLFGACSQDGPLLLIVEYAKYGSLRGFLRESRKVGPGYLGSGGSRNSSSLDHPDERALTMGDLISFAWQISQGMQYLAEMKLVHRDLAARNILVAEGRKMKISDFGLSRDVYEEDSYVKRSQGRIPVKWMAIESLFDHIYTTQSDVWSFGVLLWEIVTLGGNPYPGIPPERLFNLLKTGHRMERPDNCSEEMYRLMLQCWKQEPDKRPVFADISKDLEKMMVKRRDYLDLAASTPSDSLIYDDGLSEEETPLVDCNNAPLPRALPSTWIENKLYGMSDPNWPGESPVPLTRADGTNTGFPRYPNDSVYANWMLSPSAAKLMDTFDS

Chain of Platelet-derived growth factor receptor beta (Homo sapiens) (P09619 whole entry): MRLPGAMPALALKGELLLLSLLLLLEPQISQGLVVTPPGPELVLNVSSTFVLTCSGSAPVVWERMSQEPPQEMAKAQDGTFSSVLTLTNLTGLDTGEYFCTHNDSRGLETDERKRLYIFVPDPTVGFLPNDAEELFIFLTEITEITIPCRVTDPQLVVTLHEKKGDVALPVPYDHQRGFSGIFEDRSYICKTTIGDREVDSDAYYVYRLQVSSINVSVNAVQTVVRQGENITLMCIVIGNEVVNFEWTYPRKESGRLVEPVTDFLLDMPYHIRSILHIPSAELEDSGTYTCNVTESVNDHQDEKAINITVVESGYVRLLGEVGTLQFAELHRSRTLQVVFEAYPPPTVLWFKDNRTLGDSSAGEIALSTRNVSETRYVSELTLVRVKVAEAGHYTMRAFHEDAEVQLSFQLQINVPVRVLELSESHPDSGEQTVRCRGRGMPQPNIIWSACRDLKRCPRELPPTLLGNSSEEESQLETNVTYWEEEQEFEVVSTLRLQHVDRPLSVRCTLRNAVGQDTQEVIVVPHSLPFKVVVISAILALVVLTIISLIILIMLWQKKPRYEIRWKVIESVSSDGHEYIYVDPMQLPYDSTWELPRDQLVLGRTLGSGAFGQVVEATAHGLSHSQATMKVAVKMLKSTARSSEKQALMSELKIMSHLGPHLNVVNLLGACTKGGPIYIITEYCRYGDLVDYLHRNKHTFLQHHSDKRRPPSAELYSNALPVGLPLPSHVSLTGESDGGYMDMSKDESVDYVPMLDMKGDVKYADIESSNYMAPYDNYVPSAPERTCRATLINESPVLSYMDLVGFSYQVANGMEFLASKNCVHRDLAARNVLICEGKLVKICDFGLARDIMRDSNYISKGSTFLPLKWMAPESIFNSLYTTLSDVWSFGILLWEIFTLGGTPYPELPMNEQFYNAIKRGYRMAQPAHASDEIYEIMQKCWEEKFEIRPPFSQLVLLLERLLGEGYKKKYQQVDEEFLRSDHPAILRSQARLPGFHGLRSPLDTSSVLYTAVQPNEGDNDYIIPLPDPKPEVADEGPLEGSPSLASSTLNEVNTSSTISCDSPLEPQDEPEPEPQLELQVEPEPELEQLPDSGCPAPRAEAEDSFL
Chain of Tyrosine-protein kinase FRK (Homo sapiens) (P42685 whole entry): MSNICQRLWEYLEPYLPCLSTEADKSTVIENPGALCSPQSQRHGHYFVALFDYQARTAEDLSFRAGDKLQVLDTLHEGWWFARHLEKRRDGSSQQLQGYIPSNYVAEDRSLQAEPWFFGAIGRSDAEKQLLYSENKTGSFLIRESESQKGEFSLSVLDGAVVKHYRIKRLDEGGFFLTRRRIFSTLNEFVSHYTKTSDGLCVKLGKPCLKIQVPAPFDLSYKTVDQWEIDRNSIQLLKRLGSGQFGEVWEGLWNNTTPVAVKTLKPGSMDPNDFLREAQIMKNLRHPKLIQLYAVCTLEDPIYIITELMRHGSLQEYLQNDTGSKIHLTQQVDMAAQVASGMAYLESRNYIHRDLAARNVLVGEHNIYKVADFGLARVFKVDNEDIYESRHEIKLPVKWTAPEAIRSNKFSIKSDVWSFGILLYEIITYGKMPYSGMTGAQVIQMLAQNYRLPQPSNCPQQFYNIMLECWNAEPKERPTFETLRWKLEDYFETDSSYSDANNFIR
Chain of Proto-oncogene tyrosine-protein kinase receptor Ret (Homo sapiens) (P07949 whole entry): as the sequence (P07949 whole entry Y791F) above, with F791Y counted along it
Chain of Protein-tyrosine kinase 2-beta (Homo sapiens) (Q14289 whole entry, looked up): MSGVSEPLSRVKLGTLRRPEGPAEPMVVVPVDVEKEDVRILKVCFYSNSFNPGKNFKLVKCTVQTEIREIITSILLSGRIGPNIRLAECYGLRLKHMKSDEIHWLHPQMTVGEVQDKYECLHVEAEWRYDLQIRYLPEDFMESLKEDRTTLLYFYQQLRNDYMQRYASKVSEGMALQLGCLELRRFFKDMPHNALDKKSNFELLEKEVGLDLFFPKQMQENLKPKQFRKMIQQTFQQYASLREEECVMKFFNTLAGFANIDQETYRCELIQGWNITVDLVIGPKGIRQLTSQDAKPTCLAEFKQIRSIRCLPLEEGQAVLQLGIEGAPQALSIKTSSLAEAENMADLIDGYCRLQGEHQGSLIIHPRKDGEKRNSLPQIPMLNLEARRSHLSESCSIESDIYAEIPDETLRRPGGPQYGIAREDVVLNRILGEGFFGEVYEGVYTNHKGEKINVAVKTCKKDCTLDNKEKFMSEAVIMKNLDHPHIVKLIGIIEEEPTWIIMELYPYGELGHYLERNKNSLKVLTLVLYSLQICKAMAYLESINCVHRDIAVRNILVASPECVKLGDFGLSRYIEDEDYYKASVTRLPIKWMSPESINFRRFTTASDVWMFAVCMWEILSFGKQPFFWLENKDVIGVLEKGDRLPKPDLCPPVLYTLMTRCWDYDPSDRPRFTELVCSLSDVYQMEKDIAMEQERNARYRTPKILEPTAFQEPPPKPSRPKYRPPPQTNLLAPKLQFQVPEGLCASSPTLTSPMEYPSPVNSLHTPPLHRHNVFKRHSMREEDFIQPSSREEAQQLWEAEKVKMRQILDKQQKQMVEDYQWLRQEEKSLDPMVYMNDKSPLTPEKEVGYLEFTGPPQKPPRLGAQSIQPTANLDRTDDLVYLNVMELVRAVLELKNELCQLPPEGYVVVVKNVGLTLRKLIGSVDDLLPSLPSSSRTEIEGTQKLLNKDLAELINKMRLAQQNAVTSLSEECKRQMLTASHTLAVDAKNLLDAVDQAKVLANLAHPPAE
Chain of Proto-oncogene tyrosine-protein kinase receptor Ret (Homo sapiens), P07949 [V804L] (P07949 whole entry V804L): as the sequence (P07949 whole entry Y791F) above, with F791Y, V804L counted along it

Row | SMILES | inhibition [1] | inhibition [2] | inhibition [3] | inhibition [4] | inhibition [5] | inhibition [6] | inhibition [7] | inhibition [8] | inhibition [9] | inhibition [10]
1 | COc1ccc(Nc2ncc(-c3ccccc3)o2)cc1OC | 68% | -0.09% | 4.33% | -5.6% | 1.04% | 6.8% | 23.1% | 4.53% | 17.1% | 6.85%
2 | Cc1c2ccc(N(C)c3ccnc(Nc4cccc(S(N)(=O)=O)c4)n3)cc2nn1C | 79.2% | 10.4% | 46.1% | 10.9% | 39% | 44.6% | 77.5% | 10.1% | 37.3% | 60.6%
3 | COc1c(C(N)=O)cc(-c2ccc(Cl)cc2)cc1-c1ccc(S(N)(=O)=O)cc1 | 1.5% | 2.55% | 3.5% | 5.92% | 12.1% | 2.82% | 4.87% | 6.61% | 9.45% | 6.18%
4 | CNC(=O)c1ncccc1Nc1nc(Nc2cc3c(cc2OC)CCCN3C(=O)CN(C)C)nc2[nH]ccc12 | 27.1% | 2.49% | 2.98% | 37.8% | 95.7% | 7.39% | 9.1% | 7.91% | 20.4% | 7.98%
5 | COc1cc2c(cc1Nc1nc(Nc3cccc(F)c3C(N)=O)c3cc[nH]c3n1)N(C(=O)CN1CCN(C(C)C)CC1)CC2 | 5.17% | 0.37% | 1.24% | 57.7% | 93.4% | 1.04% | 5.75% | 1.85% | 7.87% | 1.11%
6 | Cc1cc(O)cc(C)c1/C=C/c1cncc(C(N)=O)c1 | 42% | 2.65% | 14.2% | 8.94% | 8.75% | 3.99% | 8.88% | 0.84% | 4.4% | 3.94%
7 | Cn1c(-c2nonc2N)nc2cnccc21 | 6.81% | 0.98% | 1.06% | 8.49% | 4.49% | 2.99% | 4.58% | 2.88% | 1.31% | 3.98%
8 | CCS(=O)(=O)c1ccc(OC)c(Nc2ncc(-c3cccc(C(C)=O)c3)o2)c1 | 84.3% | 3.25% | 14.2% | 5.43% | 8.24% | 7.26% | 33.6% | 5.03% | 28.8% | 6.91%
9 | CC(C)c1ccc(-c2cc(-c3c[nH]nc3-c3ccccn3)ccn2)cc1 | 11.4% | -0.8% | -0.88% | 1.78% | 3.36% | 2.14% | 5.62% | 3.27% | 2.58% | 5.08%
10 | O=C(O[C@H]1CN[C@H](C#Cc2cc3ncnc(Nc4ccc(OCc5cccc(F)c5)c(Cl)c4)c3s2)C1)N1CCOCC1 | 5.35% | 3.74% | 2.3% | 12.3% | 16.8% | 2% | 10.6% | 2.92% | 6.95% | 4.36%
11 | CN(c1ccc(NC(=O)NCCN2CCOCC2)cc1)c1ccnc(Nc2ccc(CS(C)(=O)=O)cc2)n1 | 77.1% | 1.69% | 0.89% | 11.2% | 57.8% | 16.5% | 58.5% | 13.2% | 48.9% | 29.1%
12 | O=C1Nc2ccccc2/C1=C1\CCc2cc(O)ccc21 | 47.9% | 2.6% | 3.64% | 18.3% | 44% | 23% | 66.3% | 36.1% | 73.6% | 25.8%
13 | COC(=O)Nc1nc2cc(Oc3ccc(NC(=O)Nc4ccccc4)cc3)ccc2[nH]1 | 20.8% | 1.73% | 1.93% | -1.17% | 6.99% | 11.1% | 26.6% | 8.3% | 13.8% | 15.3%
14 | CS(=O)(=O)Nc1ccc(-c2ccc3c(NC(=O)C4CC4)n[nH]c3c2)cc1 | 8.42% | 1.21% | 1.03% | 9.87% | 8.59% | 3.92% | 6.93% | 4.24% | 8.77% | 6.88%
15 | OCCCNc1nccc(-c2c(-c3ccc(F)cc3)nn3cc(C(F)(F)F)ccc23)n1 | 14.4% | 0.71% | 1.35% | 3.13% | 7.75% | 4.24% | 11.4% | 1.59% | 3.05% | 6.39%
16 | FC(F)(F)CNc1nccc(-c2cnn3ncccc23)n1 | 3.09% | 1.82% | 1.72% | -0.29% | 2.94% | 3.97% | 2.84% | 1.22% | 3.68% | 1.04%

Row | SMILES | inhibition [1] | inhibition [2] | inhibition [3] | inhibition [4] | inhibition [5] | inhibition [6] | inhibition [7] | inhibition [8] | inhibition [9] | inhibition [10]
17 | CS(=O)(=O)Nc1ccc(-c2cc(-c3ccccc3)cc(C(N)=O)c2N)cc1 | 9.4% | -0.3% | 1.63% | 3.11% | 8.02% | -0.09% | 2.84% | 2.01% | 2.99% | 4%
18 | Nc1ncnc2occ(-c3ccc(NC(=O)Nc4cc(C(F)(F)F)ccc4F)cc3)c12 | 86.7% and 81.4% | 2.63% and 2.3% | 19.1% and 11.8% | 4.45% and -2.3% |  | 85.3% and 84.5% | 90.7% and 88.5% | 68.3% and 62.2% | 84.7% and 81.1% | 79.2% and 72.6%
19 | Fc1ccc(Nc2nccc(-c3c(-c4ccc(C(F)(F)F)cc4)nn4ncccc34)n2)cc1F | 3.62% | 0.45% | 0.39% | 4.12% | 9.36% | 4% | 6.84% | 1.24% | -1.13% | 5.34%
20 | CN1CCC(C(=O)Nc2n[nH]c3nc(-c4ccc(O)cc4)c(Br)cc23)CC1 | 22.6% and 17.3% | 1.77% and -0.83% | 2.31% and 3.98% | 10.8% and -4.15% | 12.9% and 6.02% | 7.08% and 5.43% | 9.97% and 0.25% | 4.68% and 1.68% |  | 4.94% and 4.6%
21 | COc1cccc(Nc2nccc(-c3cnn4ncccc34)n2)c1 | 70% | 0.08% | 4.45% | 28.5% | 86.6% | 1.21% | 17.1% | 3.16% | 22.6% | 2.74%
22 | CS(=O)(=O)CCNCc1ccc(-c2ccc3ncnc(Nc4ccc(OCc5ccccc5)cc4)c3c2)o1 | 4.72% | 0.38% | 0.96% | 7.76% | 6.51% | 2.99% | 9.8% | 3.01% | 11.9% | 3.34%
23 | CS(=O)(=O)CCNCc1ccc(-c2ccc3ncnc(Nc4ccc(OCc5cccc(C(F)(F)F)c5)cc4)c3c2)o1 | 13.6% | 2.67% | 3.25% | 1.85% | 12.6% | 3.22% | 2.84% | 3.51% | 7.73% | 5.55%
24 | O=C(Nc1n[nH]c2nnc(-c3cccnc3)cc12)C1CC1 | 4.59% | -0.62% | -0.08% | 1.2% | 1.77% | -1.02% | 1.55% | 0.89% | 1.74% | 1.5%
25 | CNC(=O)c1sc(-n2cnc3cc(OC)c(OC)cc32)cc1OCc1ccccc1C(F)(F)F | 44.2% | 1.48% | 3.75% | -3.85% | 0.13% | 1.78% | 9.67% | 6.14% | 11.4% | 8.02%
26 | NS(=O)(=O)c1ccc(N/N=C2\C(=O)Nc3ccc(C(=O)NCc4ccncc4)cc32)cc1 | 85.3% | 1.15% | 0.41% | 3.79% | 8.61% | 11.1% | 49.3% | 31.4% | 75.2% | 10.6%
27 | CS(=O)(=O)CCNCc1ccoc1-c1ccc2ncnc(Nc3ccc(OCc4ccccc4)cc3)c2c1 | 5.15% | -0.85% | 0.98% | 0.12% | 1.57% | 3.73% | 0.18% | 8.41% | 9.53% | 4.19%
28 | c1ccc(-c2n[nH]cc2-c2ccnc(-c3ccc(OCCn4ccnc4)cc3)c2)nc1 | 65.6% | 1.69% | 2.79% | 2.99% | 3.76% | 2% | 9.49% | 2.75% | 13.2% | 2.44%
29 | c1cnn2ncc(-c3ccnc(NCCCN4CCOCC4)n3)c2c1 | 4.61% | 0.16% | 0.39% | 9.94% | 6.44% | 4.78% | 0.87% | 2.98% | 2.2% | 6.04%
30 | CCCNc1cccc(-n2ncc3c(N/N=C/c4ccncc4)ncnc32)c1 | 78.8% | 0.57% | 3.14% | 2.47% | 12.2% | 15% | 54.7% | 7.89% | 40.7% | 16.4%
31 | CCn1c(-c2nonc2N)nc2cncc(C(=O)NCCNC)c21 | 12.4% | 3.22% | 3.52% | 4.6% | 8.62% | 6.45% | 7.16% | 4.21% | 17.1% | 7.45%
